Measured values from the supplement of paper PMC3724861.
The full list was thinned out, with hits kept by preference. The hit rate among all sequences tested is not known here.

What follows are sequences tested on T1, Caupolican (Caup) homeodomain DNA-binding domain (assay: PBM E-score (8-mer, recovered from the published 9-mer minima) (E-score (dimensionless, -0.5 to 0.5)); Drosophila protein; higher = stronger relative binding preference, active = 0.31 or more).
T1 sequence: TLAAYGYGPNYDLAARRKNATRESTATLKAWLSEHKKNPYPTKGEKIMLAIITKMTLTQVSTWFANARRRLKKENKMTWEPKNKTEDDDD
Protocol: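 Protein binding microarray (PBM): in vitro transcribed/translated Caupolican (Caup) homeodomain DNA-binding domain (residues 214-303) applied at 100 nM to a universal 8-mer PBM array (Agilent AMADID 015681). The 8-mer enrichment score (E-score, range -0.5 to 0.5) was computed, and each 9-mer score is the minimum E-score of its two constituent 8-mers. The E-score is the same for a 9-mer and its reverse complement; 0.31 is the stated binding threshold.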

PBM E-score, inactive:
ACTAGTGA 0.113
GCTGTTAA 0.0966
ACAAGGAG 0.224
ACATGACC 0.303
CTGACACA 0.2
CTGTTAGC -0.0813
ACTATGTC 0.302
CTATACGA 0.0334
ACTGCCGG -0.163
AATACAAA 0.284
ATAGTTCC -0.029
CGATGTAA 0.276
ATTGCCCG -0.0341
ATGTCGAG 0.274
AAGAACAA 0.259
CAACCCCA -0.102
AGCGGTTA -0.0759
ATGTTCAG 0.295
ACCTGTAG 0.0685
AGCATACA 0.202
CGTACATC 0.263
CGTAAACG -0.0383
CCATGAAA 0.00449
TAGCGGGA -0.169
GCGACCGC -0.261
GCTAGATA 0.0474
CCTGTAAA 0.131
AATACTCG 0.138
GATGTCAC 0.294
TCATCGCA 0.065
AGTGACAA 0.255
ACGTTATC 0.0197
ACTACAGG 0.199
CTGTAACA 0.289
AGCGACAG 0.105
GACGTGAA -0.0186
CGGCCCTC -0.331
CTATTAAC 0.178
CAGATGCG -0.00655
ACGCTGTG 0.0319
CTAGAGCA -0.132
AAGAGTGC 0.0487
CAAACATA 0.292
CCTGTTAG 0.114
ATGCTGAC 0.119
CACGCAAA 0.0933
ATTAACAG 0.146
AATTCAAG 0.118
AACAAGTC 0.278
AACCACAC 0.0803
ACGTGTCT 0.244
CGGTCTTA -0.00157
AATGTTAA 0.291
ACCTGGAC -0.0342
CTTCCGGA -0.173
ATATCTAC 0.166
CAATTAGA 0.0523
GATGTAGA 0.208
ATTGTCAC 0.224
ATGTATTC 0.222
CCAGTCAG -0.104
TAGATGGA 0.0256
CCCATAGG -0.163
ATAATGCC 0.0429
AATTTGGA 0.0747
ATTCCTTA 0.0011
TCATGAGA 0.0179
CGATTACG 0.101
GAGTAACA 0.206
AAGACATT 0.0764
GTAGAGGA 0.00507
ACTGACCC -0.14
ATGTAGGC 0.12
AAGTACCA 0.195
AAGAGAGA -0.0648
ATCAGTAC 0.201
ATAACAGG 0.155
AGGAGGAG -0.188
GCTAGGCC -0.238
CTGTGTCA 0.142
ACAAATGA 0.154
CTGTTTTA 0.107
ACCTGTAT 0.222
ATTCGGAA 0.0171
AACCATGC 0.0352
GTATCACA 0.198
GCAACAAC 0.205
ACCTCCGA -0.0504
GCCGTATA 0.0675
CCATCATA 0.02
CATGAAGG 0.0126
GAAACTGC -0.184
ATAAAGGC -0.111
CTATACAC 0.0914

PBM E-score, active:
ATGACATG 0.422
ACATATTC 0.329
AAGACATG 0.381
ATTACATG 0.447
ATGTACAC 0.441
AACATACT 0.31
ACAAGCAT 0.377
CATGTCTC 0.314
AATAACAT 0.348
AAATTACA 0.329
AAGAACAC 0.312
AACACGTG ≥ 0.351
AATGAACA 0.317
GTACACGA 0.427
ACATGTAG 0.476
TAAACATA ≥ 0.367
ACTACACA ≥ 0.357
TAGTACAA 0.38
CACATGTC 0.387
ATAACAAC 0.346
